Data: PubChem BioAssay (NCI)
The panel holds about 79,000 compounds, 15% with a hit somewhere; the sample as a whole holds those more often. A number with no mark means an inactive call. Activity calls are given as the source filed them. No stated cut-off is given here; in the data, active means growth inhibition above about 70%; inactive means the rest.

Assay: NCI Yeast Anticancer Drug Screen. Data for the mlh1 rad18 strain (AID 175)
Details: S. cerevisiae mlh1 rad18 strain growth inhibition; at 50.0 µM; stronger effect = higher value
Outline: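 In this whole-cell yeast screen, a strain with altered DNA damage repair is challenged with compound, and its growth is measured against matched vehicle-treated controls.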

Row | SMILES | growth inhibition
1 | O=C1C(N=Nc2ccccc2)=C(O)C2C3C=CC(C3)C12 (centres undefined) | 98.8% (active)
2 | CC1CCCC(C(O)(C(=O)O)C2CCCC(C)C2)C1 (centres undefined) | 69.7%
3 | Cc1c(Cl)ccc2c1NC(=O)C2(O)CC(=O)c1ccc(Cl)cc1 (centres undefined) | 99.2% (active)
4 | Cc1cc2c(=O)[nH]c(N)nc2nc1C | -21.5%
5 | C=C1C(=O)O[C@@H]2C[C@@]3(C)CCC[C@H](C)C3=C[C@H]12 | 68.5%
6 | CCC(=NCCCCCCN=C(CC)c1cc(C)cc([N+](=O)[O-])c1O)c1cc(C)cc([N+](=O)[O-])c1O.[Fe] | 80.8% (active)
7 | CCCCN(CCCC)CC(O)c1cc(-c2ccc(Cl)cc2)nc2c(Cl)cccc12 (centres undefined) | 99.3% (active)
8 | COc1ccc2c(c1)CC/C(=C\c1ccc(OCCN(C)C)cc1)C2=O | 57%
9 | CCOC(=O)c1cc2c(nc1NCc1ccc(OC)c(OC)c1)/C(=C/c1ccccc1)CCCC2 | 90.2% (active)
10 | CSCS(=O)C[C@H](CO)NC(=O)/C=C/c1c(C)[nH]c(=O)[nH]c1=O (some centres undefined) | 85.1% (active)
11 | CCOC(=O)c1c(N)sc2c1CCCCC2 | 61.1%
12 | Cc1cc(N)c(C)c2c1[nH]c1ccc(Br)cc12 | 38.5%
13 | N=C(N)Sc1ccc([N+](=O)[O-])cc1Cl | 85.7% (active)
14 | COc1c(OC)c(C2(O)C(=O)N(C)c3ccccc32)c(OC)c(OC)c1C1(O)C(=O)N(C)c2ccccc21 (centres undefined) | 7.15%
15 | Fc1cccc(NC(=S)SCc2ccc(Cl)cc2)c1 | 99.6% (active)
16 | Cc1ccc(/C=N/NS(=O)(=O)c2ccccc2)c(C)c1 | 36.9%
17 | CCCCCCCCCCCCNC(=O)C[n+]1cccc(C(=O)N(C)C)c1 | 53.4%
18 | CN(C)C(=S)/N=c1\ss/c(=N\S(=O)(=O)c2ccccc2)n1-c1ccccc1 | 59.7%
19 | O=C(NCCCl)Nc1c2ccccc2nc2ccccc12 | 37%
20 | COc1ccccc1NC(=O)/C(=C/c1ccccc1)C(C)=O | 66.5%

Row | SMILES | growth inhibition
21 | Oc1[nH]c2ccccc2c1N=NC(=S)NCc1ccccn1 | 91.8% (active)
22 | c1cc2c(cc1CCCCCCCCCCc1ccc3c(c1)CCC3)CCC2 | 10.6%
23 | C=Cc1ccccc1C1(O)C=CC(OC)(OC)C=C1 | 15.2%
24 | CN(C)CC1CCc2c(ccc3ccccc23)C1=O (centres undefined) | 53.8%
25 | CCCCC(C)(C)OC(=O)Nc1ccc(Br)cc1 | 97.4% (active)
26 | O=C(Nc1ccc(F)c(Cl)c1)Oc1ccc(Br)cc1Br | 89.5% (active)
27 | CCO/C=C1\N=C(C(O)(c2ccc(Cl)cc2)c2ccc(Cl)cc2)OC1=O | 34%
28 | O=C1c2ccccc2C(O)(c2ccccc2)c2c(Cl)cccc21 (centres undefined) | 96.7% (active)
29 | Nc1ccccc1-c1nc2c(ccc3ccccc32)[nH]1 | 80.5% (active)
30 | CCCCCCCCCCCCCCNCCN | 88.5% (active)
31 | CC(C)CCCC(C)C1CCC2C3CC=C4OC(=O)CCC4(C)C3CCC12C (centres undefined) | 90.6% (active)
32 | CC(Br)C(=O)c1ccc2cc(Cl)c3ccccc3c2c1 (centres undefined) | 39.1%
33 | N#CSc1ccc2nc(NCO)sc2c1 | 99.1% (active)
34 | c1ccc2c3[nH]c(c2c1)=Nc1ccc(cc1)-c1nc2ccc(cc2o1)N=c1[nH]c(c2ccccc12)=Nc1ccc2nc(oc2c1)-c1ccc(cc1)N=3 | 88.6% (active)
35 | CCOc1ccc2nc(NC(=O)c3c/c(=N\NC(=O)C[N+](C)(C)C)c4ccc(O)cc4o3)sc2c1 | 99.2% (active)
36 | C[C@@H]1CC=C[C@@H](NC(=O)OCc2ccccc2)[C@H]1C=O | 80.2% (active)
37 | O=C(/C=C/c1cccc([N+](=O)[O-])c1)CCl | 99.3% (active)
38 | CCC[CH2][Sn]([CH2]CCC)([O]C(=O)c1cccc(F)c1F)[O]C(=O)c1cccc(F)c1F | 86.4% (active)
39 | O=C(O)CCC(=O)NNc1ccccc1 | 86.1% (active)
